Screening results (PubChem BioAssay)
Sampled rows, rich in hits. Any-hit rate of the full collection: about 6.8%.
PINK1 modulator = PINK1 expression modulation; AID 624263; 410,000 tested, 0.2% active; PINK1 immunofluorescence, high-content cytometry, 24 h; Potency, µM (doses to about 76.6 µM), for inactives: at the highest dose activation (PINK1 increase), usual class: activators; active = well fitted activation curve with a large enough effect; inconclusive = small, poorly fitted or top-dose-only effect; cell line not stated here; note: % of control where 0% means no effect; nearly all actives have a fitted effect of over 65% in size
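Fluorescence from anti-PINK1 antibody, together with nuclear and cell stains, was scanned on a laser-scanning cytometer. Before staining, stable-line cells were incubated 24 hours with compounds at 5 concentrations; primary antibody 12 h at 10 degrees C.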
KB-3-1 cytotox = KB-3-1 parental cell cytotoxicity; KB-3-1 viability, CellTiter-Glo ATP luminescence, 72 h; Potency, µM (doses to about 46.1 µM), most hits filed as cytotoxic; 400,000 tested, 1.4% active; note: % is set by controls: 0 for no effect and ±100 for the full control effect; nearly all actives have a fitted effect of over 60% in size
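Luminescent ATP read-out (CellTiter-Glo) measures survival of drug-naive KB-3-1 cells after 72 h compound exposure at 37 °C. Titration series was screened from lowest to highest concentration, with DMSO vehicle plates as background controls.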
SW480 rerep = inducers of DNA re-replication in SW480 colon cancer cells. SW480 DNA re-replication, Hoechst DNA content imaging, 48 h. Potency, µM (highest dose often 46.1 µM), for inactives: top-dose re-replication activation, usual class: activators. 340,000 tested, 1.8% active. AID 624297; note: % of control where 0% means no effect; nearly all actives have a fitted effect of over 55% in size
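Quantitative HTS format with DMSO vehicle controls; 48 hr drug incubation at 37 C, then 40 min Hoechst staining and scanning imager measurement at 405 nm excitation.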
MCF10A rerep = induces DNA re-replication in MCF 10a normal breast cells; Potency, µM (doses to about 46.1 µM), without a hit: at the top dose activity, positive = re-replication, hits mostly activators; 350,000 tested, 2.9% active; AID 624296; MCF 10A DNA re-replication, Hoechst nuclear intensity, 48 h; note: % of control where 0% means no effect; nearly all actives have a fitted effect of over 50% in size
TSG101-PTAP inh = blocks PTAP/TSG101 interaction to inhibit HIV-1 budding. Q99816. Fluorescence polarization, FITC-PTAP peptide / Tsg101 binding. Potency, µM (top dose mostly 115 µM), inactives show at the top dose activity change, negative = inhibition, usual class: inhibitors. 340,000 tested, under 10 active; active = well fitted inhibition curve with a large enough effect in the main read-out, with a control signal flat, not every such curve was filed as active; inconclusive = small, poorly fitted or top-dose-only effect, or effect the other way, or a change in a side signal; inactive = no such curve, though single readings can be large or run the other way; note: % of control where 0% means no effect
Target sequence (Q99816 whole entry, looked up): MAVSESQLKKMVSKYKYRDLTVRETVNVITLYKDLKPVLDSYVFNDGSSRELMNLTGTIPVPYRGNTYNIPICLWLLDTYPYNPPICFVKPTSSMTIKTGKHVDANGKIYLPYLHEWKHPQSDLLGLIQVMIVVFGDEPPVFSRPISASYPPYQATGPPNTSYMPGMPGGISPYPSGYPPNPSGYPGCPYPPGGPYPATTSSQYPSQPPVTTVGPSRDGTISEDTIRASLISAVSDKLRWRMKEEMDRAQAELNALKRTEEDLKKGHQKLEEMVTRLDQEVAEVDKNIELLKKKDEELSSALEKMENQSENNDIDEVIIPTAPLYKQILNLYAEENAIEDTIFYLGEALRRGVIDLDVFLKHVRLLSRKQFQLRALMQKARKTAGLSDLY
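Steps: Tsg101 binding domain dispensed (10 uM final), compounds pinned in DMSO, FITC-labeled PTAP-motif peptide added (50 nM final); after 20 min binding at room temperature, polarization measured.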
KB-V1 cytotox = kills drug-selected multidrug resistant KB-V1 cells | KB-V1 MDR cells viability, CellTiter-Glo, 72 h | Potency, µM (top dose mostly 46.1 µM), usual class: cytotoxic | 400,000 tested, 3.4% active | AID 1347076; note: % is set by controls: 0 for no effect and ±100 for the full control effect; nearly all actives have a fitted effect of over 60% in size
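Potencies derive from concentration-effect curves fitted to normalized luminescence (CellTiter-Glo) of KB-V1 cells treated for 72 h at 37 degrees C in phenol-red-free DMEM containing 10% FBS.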
Active calls of the source: *; i = inactive; u = inconclusive; x = no result shown; [ ] = another dose, or the depositor's remark. Unless noted, calls come from the whole dose curve; as a rule, active = well fitted curve in the direction sought with a large enough effect; inconclusive = small, poorly fitted or top-dose-only effect, or another doubt; inactive = no such curve, though single readings can be large; an effect the other way counts as inactive or inconclusive. Potency is the fitted concentration of half-maximal effect.

SMILES | PINK1 modulator | KB-3-1 cytotox | SW480 rerep | MCF10A rerep | TSG101-PTAP inh | KB-V1 cytotox
O=C1Nc2cc(C(=O)NCCCN3CCOCC3)ccc2S/C1=C/c1ccccc1F | 4% | i | u | u | -2% | i
O=C(c1ccc2c(c1)N(Cc1ccccc1F)C(=O)c1ccccc1S2(=O)=O)N1CCC(Cc2ccccc2)CC1 | 2% | u | x | x | x | i
Cc1ccc(-c2nnc(CSc3nnc(COc4cccc5ccccc45)n3-c3ccccc3)o2)cc1 | -1% | u | -114% | 1% | -1% | 2.1µM*
CCC(CC)=N/N=C/c1c(O)n(CC)c2cc(C3=NNC(=O)CC3)ccc12 | 9% | i | -6% | 5% | 4% | i
COc1ccc(CCN2C(=O)c3[nH]nc(-c4ccccc4O)c3C2c2ccccc2)cc1OC (centres undefined) | 20% | 16µM* | u | u | 1% | 23µM*
C/C=C\C(=O)Nc1cccc(C2=NOC3(C2)C[C@@H](C(N)=O)N(C(=O)CC(c2ccccc2)c2ccccc2)C3)c1 (some centres undefined) | 1% | i | 3% | 9% | x | i
Cc1cccc(CNc2cc(-c3ccccc3CN(C)C)ncn2)c1 | 0% | x | x | x | x | x
Cc1cc(C)cc(NC2=CC(c3cccc(F)c3)N(c3cc(C)cc(C)c3)C2=O)c1 (centres undefined) | 1% | i | x | x | x | i
CCCCCCOC(=O)c1ccc(N)cc1 | 14% | i | 0% | 23µM* | -5% | i
CC1=CC(C)(C)Nc2ccc(OC(=O)CN3C(=O)CCC3=O)cc21 | x | i | 4.1µM* | -2% | -7% | u
CC(C)NC(=O)NC(=O)CSc1nnc(COc2ccccc2F)n1C(C)C1CC2CCC1C2 (centres undefined) | 25%[38.3 µM] | u | u | 13µM* | -2% | i
COc1ccc(-c2oc3ccccc3c(=O)c2OC(=O)c2ccc(C)cc2)cc1 | -3% | u | 11% | 14% | -5% | 12µM*
CCN(CC)c1ccc(/C=N/N=C(c2ccccc2)c2ccccc2)c(O)c1 | 13% | i | 23µM* | u | 0% | u
N#Cc1c(C(F)(F)F)cc(-c2cccc(Cl)c2)[nH]c1=O | 2% | i | u | 16µM* | -10% | i
COc1cccc(-c2csc(N3CCN(C(=O)C4CCCCC4)CC3)n2)c1 | 2% | u | 4% | 15µM* | 1% | 18µM*
CCOc1ccccc1C1C2CCCCC2(O)CCN1C(=O)c1cccs1 (centres undefined) | -2% | i | 7% | -3% | -2% | 23µM*
COc1ccc(Cl)cc1NC(=O)c1c(NCc2cccs2)sc2c1CCCC2 | 2% | x | x | x | x | x
O=C(CNc1cc(S(=O)(=O)N2CCCC2)ccc1OCC(F)(F)F)Nc1cccc(C(F)(F)F)c1 | 0% | 21µM* | x | 8% | -4% | 9.2µM*
CCC1=Nc2cc(C(=O)NCc3ccco3)ccc2Sc2ccccc21 | 7% | 2.6µM* | 8.2µM* | 4.1µM* | 0% | u
CS(=O)(=O)c1nc(-c2ccc(F)cc2)cc(C(F)(F)F)n1 | -2% | u | u | 3.7µM* | -1% | u
Cc1cccc(N2CCN(Cc3ccoc3)CC2)c1C | -1%[38.3 µM] | i | u | 21µM* | -1% | i
COc1cccc(Cn2c(C)c(CNCc3ccccc3Cl)c(C(=O)O)c2C)c1 | 1% | i | x | x | x | i
CCOC(=O)c1ccc(NC(=O)CC2C(=O)N(c3cccc(OC)c3)C(=O)N2Cc2cccnc2)cc1 (centres undefined) | 0% | x | x | x | x | x
CCc1cccc(-n2c(=O)c3cccnc3n2CC(=O)NCc2ccccc2Cl)c1 | 0% | x | x | x | x | x
CN1CCc2nc3sc(C(=O)C45CC6CC(CC(C6)C4)C5)c(N)c3cc2C1 | -3% | i | 21µM* | 9.2µM* | -1% | i
SMILES | PINK1 modulator | KB-3-1 cytotox | SW480 rerep | MCF10A rerep | TSG101-PTAP inh | KB-V1 cytotox
Cc1cc(C)c(S(=O)(=O)N2CCN(C(=O)c3c(C)nn(-c4ccccc4)c3Cl)CC2)c(C)c1 | 0% | u | 8% | 29% | 2% | 5.2µM*
Cc1cnc(SCc2ccccn2)nc1C1CCCN(C(=O)c2ccc(-c3ccccc3F)cc2)C1 (centres undefined) | -1% | x | x | x | x | x
CC1=CC(C)(C)Nc2ccc(OC(=O)c3cccnc3)cc21 | 0% | u | 3.7µM* | 2.6µM* | -3% | u
Cc1cc(S(=O)(=O)N2CCCCC2CCNC(=O)C(=O)NCC2CCCO2)ccc1F (centres undefined) | -1% | i | -2% | 1% | -3% | 2.6µM*
Cc1ccc2c(c1)c1c3n2CCN(C(=O)C2CC2)C3CCC1 (centres undefined) | 0% | i | -4% | 2% | -8% | i
Cc1sc(NC(=O)Cc2ccc3c(c2)OCO3)nc1-c1ccc2c(c1)CCN2C(=O)c1cccc(F)c1 | 1% | i | -8% | 3% | 1% | i
COc1ccc(N2CCN(c3nc4c(C)cccn4c(=O)c3C=C(C#N)C#N)CC2)cc1 | 0% | i | 0% | 0% | -2% | i
N#Cc1ccc(NC(=O)Nc2ccc(Oc3ccc(NC(=O)Nc4ccc(C#N)cc4)cc3)cc2)cc1 | 45µM* | i | 7% | u | -2% | i
CCOc1cc(C(=S)N2CCOCC2)ccc1OC(=O)c1ccccc1 | -1% | i | -2% | -9% | 0% | i
O=C(CSc1nnc(NC(=O)c2ccco2)s1)NC1CCCCC1 | -2% | i | -2% | 0% | -8% | 23µM*
Cc1c(C(=O)NCC(C)(C)N2CCOCC2)cnn1-c1nccc(-c2cccs2)n1 | 1% | x | x | x | x | x
CCOC(=O)C1=C(CS(=O)(=O)c2ccc(C(C)(C)C)cc2)NC(=O)NC1c1cccc(OC)c1 (centres undefined) | 0% | i | x | x | x | i
CCOC(=O)CSc1nc2ccc(NC(=O)c3ccccc3)cc2s1 | 2% | i | x | x | x | i
CCCCCCCCCCCC[n+]1ccc(C)c2ccccc21 | x | 4.1µM* | x | x | x | i
COCCN1Cc2cccc(C(=O)NCc3ccc4c(c3)OCO4)c2C1=O | -3% | i | 4% | -6% | -1% | 4.1µM*
O=C(Nc1cccc(S(=O)(=O)Nc2ccccc2Cl)c1)c1ccc(Cl)nc1 | 9% | 5.2µM* | 3% | -51% | -1% | 2.6µM*
C/C(=N\NC(=O)c1cc(C)nc2ccccc12)c1ccncc1 | 6% | u | 5.2µM* | 12µM* | -7% | u
